# Experimental data published in PMC8384837, “Expanding the binding specificity for RNA recognition by a PUF domain”.
# Assays:
# Test in all cases: yeast three-hybrid, YBZ-1, SC-Leu-His + 0.5 mM 3-AT, 4 days
# Conditions in all cases: tags: N-Gal4 AD-HA kept; label: inside an RPR1-promoter hybrid RNA with tandem MS2 sites; ssRNA
# PUM1 PUF domain R1-KKD = PUM1 PUF domain R1-KKD (Homo sapiens, UniProt Q14671 828-1176, S863K;R864K;Q867D)
# Procedure, shortened: (§1)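 Sequencing with Illumina followed PCR amplification of the repeat regions from transformants grown four days on SC-Leu (input) or SC-Leu-His + 0.5 mM 3-AT (selection). The transformants were strain YBZ-1 with a LexA–MS2 coat fusion and a HIS3 reporter, carrying Pumilio-1 PUF domain libraries and matching RNA elements. The interaction score is the log change in variant frequency from input to selection, computed in log2 with a pseudocount of 1 for absent variants.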
# PUM1 PUF domain R1-GWK = PUM1 PUF domain R1-GWK (Homo sapiens, UniProt Q14671 828-1176, S863G;R864W;Q867K)
# Procedure, shortened: as §1
# PUM1 PUF domain R7-ERR = PUM1 PUF domain R7-ERR (Homo sapiens, UniProt Q14671 828-1176, S1079E;N1080R;E1083R)
# Procedure, shortened: as §1
# PUM1 PUF domain R4-SPQ = PUM1 PUF domain R4-SPQ (Homo sapiens, UniProt Q14671 828-1176, N971S;H972P)
# Procedure, shortened: as §1
# PUM1 PUF domain R6-VFL = biological target: T1, PUM1 PUF domain R6-VFL (Homo sapiens, UniProt Q14671 828-1176, N1043V;Y1044F;Q1047L)
# T1 sequence: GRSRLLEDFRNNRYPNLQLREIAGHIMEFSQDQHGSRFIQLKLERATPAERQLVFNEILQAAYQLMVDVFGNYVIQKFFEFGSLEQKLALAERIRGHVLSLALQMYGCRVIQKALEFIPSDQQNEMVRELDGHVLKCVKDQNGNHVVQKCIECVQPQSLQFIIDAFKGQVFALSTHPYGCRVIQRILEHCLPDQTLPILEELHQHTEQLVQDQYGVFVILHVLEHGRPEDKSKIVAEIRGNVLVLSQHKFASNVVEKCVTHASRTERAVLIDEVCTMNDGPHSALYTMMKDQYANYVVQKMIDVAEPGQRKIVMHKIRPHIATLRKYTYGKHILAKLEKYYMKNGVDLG
# Procedure, shortened: as §1
# PUM1 PUF domain R5-PHQ = PUM1 PUF domain R5-PHQ (Homo sapiens, UniProt Q14671 828-1176, C1007P;R1008H)
# Procedure, shortened: as §1
# PUM1 PUF domain R5-NVR = PUM1 PUF domain R5-NVR (Homo sapiens, UniProt Q14671 828-1176, C1007N;R1008V;Q1011R)
# Procedure, shortened: as §1
# PUM1 PUF domain R4-NCG = PUM1 PUF domain R4-NCG (Homo sapiens, UniProt Q14671 828-1176, H972C;Q975G)
# Procedure, shortened: as §1
# PUM1 PUF domain R2-AWS = PUM1 PUF domain R2-AWS (Homo sapiens, UniProt Q14671 828-1176, N899A;Y900W;Q903S)
# Procedure, shortened: as §1
# PUM1 PUF domain R8-IYW = PUM1 PUF domain R8-IYW (Homo sapiens, UniProt Q14671 828-1176, N1122I;Q1126W)
# Procedure, shortened: as §1
sequence,measurement,setting,value
GGCUAGAACUAGUGGAUCCCCCGGCGCCCGGCGGCUCGAGCCCGGGUAAGUGUAAAUUGUCUGCAUGCCGCCGGGCGCCAUGCCUGCAGGUCGACUCUAGAAAACAUG,binding signal,PUM1 PUF domain R1-KKD,3.36 log2 enrichment (interaction score)
same,binding signal,PUM1 PUF domain R1-GWK,3.01 log2 enrichment (interaction score)
GGCUAGAACUAGUGGAUCCCCCGGCGCCCGGCGGCUCGAGCCCGGGUAAGUGUAAAUCGUCUGCAUGCCGCCGGGCGCCAUGCCUGCAGGUCGACUCUAGAAAACAUG,binding signal,PUM1 PUF domain R1-GWK,3.6 log2 enrichment (interaction score)
GGCUAGAACUAGUGGAUCCCCCGGCGCCCGGCGGCUCGAGCCCGGGUAAGUUUAAAUAGUCUGCAUGCCGCCGGGCGCCAUGCCUGCAGGUCGACUCUAGAAAACAUG,binding signal,PUM1 PUF domain R7-ERR,3.08 log2 enrichment (interaction score)
GGCUAGAACUAGUGGAUCCCCCGGCGCCCGGCGGCUCGAGCCCGGGUAAGUCUAAAUAGUCUGCAUGCCGCCGGGCGCCAUGCCUGCAGGUCGACUCUAGAAAACAUG,binding signal,PUM1 PUF domain R7-ERR,1.25 log2 enrichment (interaction score)
GGCUAGAACUAGUGGAUCCCCCGGCGCCCGGCGGCUCGAGCCCGGGUAAGUGUAAAUAGUCUGCAUGCCGCCGGGCGCCAUGCCUGCAGGUCGACUCUAGAAAACAUG,binding signal,PUM1 PUF domain R4-SPQ,3.02 log2 enrichment (interaction score)
same,binding signal,PUM1 PUF domain R6-VFL,1.07 log2 enrichment (interaction score)
same,binding signal,PUM1 PUF domain R5-PHQ,3.63 log2 enrichment (interaction score)
GGCUAGAACUAGUGGAUCCCCCGGCGCCCGGCGGCUCGAGCCCGGGUAAGUGUCAAUAGUCUGCAUGCCGCCGGGCGCCAUGCCUGCAGGUCGACUCUAGAAAACAUG,binding signal,PUM1 PUF domain R5-NVR,2.77 log2 enrichment (interaction score)
GGCUAGAACUAGUGGAUCCCCCGGCGCCCGGCGGCUCGAGCCCGGGUAAGUGUUAAUAGUCUGCAUGCCGCCGGGCGCCAUGCCUGCAGGUCGACUCUAGAAAACAUG,binding signal,PUM1 PUF domain R5-NVR,4.09 log2 enrichment (interaction score)
GGCUAGAACUAGUGGAUCCCCCGGCGCCCGGCGGCUCGAGCCCGGGUAAGUGUAUAUAGUCUGCAUGCCGCCGGGCGCCAUGCCUGCAGGUCGACUCUAGAAAACAUG,binding signal,PUM1 PUF domain R4-NCG,3.59 log2 enrichment (interaction score)
GGCUAGAACUAGUGGAUCCCCCGGCGCCCGGCGGCUCGAGCCCGGGUAAGUGUAAAAAGUCUGCAUGCCGCCGGGCGCCAUGCCUGCAGGUCGACUCUAGAAAACAUG,binding signal,PUM1 PUF domain R2-AWS,4.37 log2 enrichment (interaction score)
GGCUAGAACUAGUGGAUCCCCCGGCGCCCGGCGGCUCGAGCCCGGGUAAGUGAAAAUAGUCUGCAUGCCGCCGGGCGCCAUGCCUGCAGGUCGACUCUAGAAAACAUG,binding signal,PUM1 PUF domain R6-VFL,7.04 log2 enrichment (interaction score)
GGCUAGAACUAGUGGAUCCCCCGGCGCCCGGCGGCUCGAGCCCGGGUAAGCGUAAAUAGUCUGCAUGCCGCCGGGCGCCAUGCCUGCAGGUCGACUCUAGAAAACAUG,binding signal,PUM1 PUF domain R8-IYW,2.87 log2 enrichment (interaction score)
